Drawing on PubChem BioAssay, this text covers red/green cell ratio (normalised) and normalised cell number for 30 molecules.

A short description of this experiment: EMT-state selective cytotoxicity in co-culture – imaging, PC-3E GFP, TEM4-18 mCherry, primary screen (AID 1345086).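 On all read-outs here: cells exposed to compound for 72 h before imaging.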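 On red/green cell ratio (normalised): normalised mesenchymal count divided by normalised epithelial count so high means epithelial killing.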 The settings on record: PC-3E GFP / TEM4-18 mCherry co-culture, imaging cell counts, at 1 µM; for red/green cell ratio (normalised): actives lie on both sides, counts scaled to control wells, 1 = unselective.
[1] abbreviates: measured here: epithelial PC-3E GFP cell survival.
[2] abbreviates: measured here: mesenchymal TEM4-18 mCherry cell survival.

SMILES strings stand for the structures. The source made the active and inactive calls.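 How the source made its calls: active means compounds killing one labelled cell type while sparing the other, by normalised counts and ratio limits, not self-fluorescent; inactive means the rest.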

On to `Cc1ccc(S(=O)(=O)O[C@H]2CCOC2=O)cc1`, for which the red/green cell ratio (normalised) was 0.92 (inactive). The same molecule displayed a normalised cell number under setting [1] of 1.16. For the same molecule, the normalised cell number under setting [2] was 1.06.

On to `C[C@@H]1[C@H](O)[C@@H](C)/C=C/C=C/C=C/C=C/C=C/C=C/C=C/[C@H](OC2O[C@H](C)[C@@H](O)[C@H](N)[C@@H]2O)C[C@@H]2O[C@](O)(C[C@@H](O)C[C@@H](O)[C@H](O)CC[C@@H](O)C[C@@H](O)CC(=O)O[C@H]1C)C[C@H](O)[C@H]2C(=O)O` (stereo not given in full), for which the red/green cell ratio (normalised) is 0.82 (inactive). This molecule also registered a normalised cell number under setting [1] of 1.26. This molecule also showed a normalised cell number under setting [2] of 1.03.

Take `C[C@@]1(N)CCCCCN(c2c(F)cc3c(=O)c(C(=O)O)cn(C4CC4)c3c2Cl)C1`: the red/green cell ratio (normalised) was 1.03 (inactive). In addition, under setting [1], the normalised cell number was 0.97. In addition, the normalised cell number under setting [2] was 1.

Consider `Cc1ccc(S(=O)(=O)O[C@@H]2CCOC2=O)cc1`, for which the red/green cell ratio (normalised) was 0.71 (inactive). In addition, the normalised cell number under setting [1] is 1.41. In addition, under setting [2], the normalised cell number was 1.01.

In the case of `COc1cc(O)c2c(c1)C(=O)C1=C(C2=O)C(OC)OC1` (stereo not given), the red/green cell ratio (normalised) was 1.02 (inactive). Under setting [1], this molecule showed a normalised cell number of 0.9. This molecule gave a normalised cell number under setting [2] of 0.92.

Turning to `C=CC(C)(C)c1cc(O)ccc1OC1OC(CO)C(O)C(O)C1O` (stereo not given), the red/green cell ratio (normalised) is 1.01 (inactive). This molecule also yielded a normalised cell number under setting [1] of 0.93. The molecule further registered a normalised cell number under setting [2] of 0.94.

Consider `COC(=O)c1cn(C2CC2)c2c(OC)c(F)c(F)c(N)c2c1=O`, for which the red/green cell ratio (normalised) was 1.1 (inactive). For the same molecule, the normalised cell number under setting [1] worked out at 0.97. Moreover, under setting [2], the normalised cell number came to 1.07.

On to `COC(=O)C[C@H]1C(C)(C)C(=O)[C@@H]2CC3C4=CC(=O)O[C@@H](c5ccoc5)[C@]4(C)CCC3C1(C)C2=O` (stereo not given in full), for which the red/green cell ratio (normalised) was 1.11 (inactive). The same molecule displayed a normalised cell number under setting [1] of 0.84. The normalised cell number under setting [2] was 0.94.

As for `C[C@@H](O)[C@H]1C(=O)N2C(C(=O)O)=C(SC3CN[C@H](C(=O)N(C)C)C3)[C@H](C)[C@H]12` (stereo not given in full), the red/green cell ratio (normalised) was 1.01 (inactive). Under setting [1], this molecule returned a normalised cell number of 0.98. The molecule further gave a normalised cell number under setting [2] of 0.99.

On to `COc1ccc(-c2oc3ccccc3c(=O)c2OC)cc1`, for which the red/green cell ratio (normalised) is 0.92 (inactive). Besides, the normalised cell number under setting [1] worked out at 1.18. Besides, the normalised cell number under setting [2] was found to be 1.08.

For `C[C@H](O)[C@@H]1N[C@H]2N(C1=O)c1ccccc1C21CC2C(=O)NC1c1nc3ccccc3c(=O)n12` (stereo not given in full), the red/green cell ratio (normalised) was 1.08 (inactive). The molecule further yielded a normalised cell number under setting [1] of 0.88. Under setting [2], this molecule had a normalised cell number of 0.95.

For the molecule `O=C1C=CC2(Oc3cccc4cccc(c34)O2)[C@H]2[C@H]1[C@@H](O)CC[C@H]2O`, the red/green cell ratio (normalised) is 1.07 (inactive). Further, the normalised cell number under setting [1] came to 0.95. The normalised cell number under setting [2] was determined as 1.01.

As to `C[C@@H]1CC[C@H]2C(C)(C)C3CC12CC[C@@]3(C)O` (stereo not given in full), the red/green cell ratio (normalised) was 0.98 (inactive). Under setting [1], this molecule registered a normalised cell number of 0.93. Further, the normalised cell number under setting [2] amounted to 0.91.

For `CC(C)CCCC(C)[C@H]1CCC2C3C=CC4=CC(=O)CC[C@]4(C)C3CC[C@@]21C` (stereo not given in full), the red/green cell ratio (normalised) is 0.99 (inactive). The molecule also had a normalised cell number under setting [1] of 0.94. The molecule also had a normalised cell number under setting [2] of 0.93.

Take `CC(=O)NC1[C@@H](O)C2OC(c3ccccc3)OCC2O[C@H]1Sc1ccccc1` (stereo not given in full): the red/green cell ratio (normalised) was 1.03 (inactive). Under setting [1], the normalised cell number is 1.06. Under setting [2], this molecule had a normalised cell number of 1.09.

`CC(C)=CCC/C(C)=C\CC1=C(C)C(=O)c2ccccc2C1=O`: the red/green cell ratio (normalised) is 0.98 (inactive). This molecule also gave a normalised cell number under setting [1] of 1.11. The normalised cell number under setting [2] was determined as 1.09.

Regarding `Nc1nc2c(c(=O)[nH]1)NC(CNc1ccc(C(=O)NC(CCC(=O)O)C(=O)O)cc1)=CN2` (stereo not given), the red/green cell ratio (normalised) is 0.83 (inactive). Further, the normalised cell number under setting [1] amounted to 1.19. The molecule further yielded a normalised cell number under setting [2] of 0.99.

With `Cc1ccc(S[C@H]2OC(COS(=O)(=O)c3ccc(C)cc3)C(O)[C@@H]3OC(=O)N[C@H]23)cc1` (stereo not given in full), the red/green cell ratio (normalised) was 0.86 (inactive). Moreover, the normalised cell number under setting [1] was determined as 1.19. Also, the normalised cell number under setting [2] is 1.02.

`O=C(C/C=C/c1ccc(O)c(O)c1)O[C@H](Cc1ccc(O)c(O)c1)C(=O)O`: the red/green cell ratio (normalised) was 1.06 (inactive). Moreover, under setting [1], the normalised cell number was 1. Also, the normalised cell number under setting [2] was determined as 1.06.

Regarding `COc1cc(O)c(C(C)=O)c(O)c1`, the red/green cell ratio (normalised) was 0.99 (inactive). This molecule also returned a normalised cell number under setting [1] of 0.97. The molecule further had a normalised cell number under setting [2] of 0.97.

Consider `C[C@@H]1C[C@@H](O)[C@@H](O)CO1`, for which the red/green cell ratio (normalised) is 1.05 (inactive). In addition, under setting [1], the normalised cell number is 0.91. This molecule also gave a normalised cell number under setting [2] of 0.96.

`NC(CSCSCC(N)C(=O)O)C(=O)O` (stereo not given): the red/green cell ratio (normalised) is 1.19 (inactive). Besides, the normalised cell number under setting [1] was determined as 0.91. The molecule further yielded a normalised cell number under setting [2] of 1.08.

As for `Cc1oc(=O)c2c(O)cc(O)c(C)c2c1C`, the red/green cell ratio (normalised) was 1.03 (inactive). The same molecule had a normalised cell number under setting [1] of 1.11. In addition, under setting [2], the normalised cell number turned out to be 1.14.

With `COC(=O)C12C(C(C)=O)OC(CC(O)C1O)C2C` (stereo not given), the red/green cell ratio (normalised) was 0.97 (inactive). Moreover, the normalised cell number under setting [1] is 1.04. In addition, the normalised cell number under setting [2] was 1.01.

As to `C/C=C\C(=O)O[C@@H]1[C@H](O)[C@@H](O)CO[C@@H]1C`, the red/green cell ratio (normalised) was 1.01 (inactive). Moreover, the normalised cell number under setting [1] was 0.99. The same molecule had a normalised cell number under setting [2] of 0.99.

For `CC(CC(=O)N1C(=O)OC[C@H]1c1ccccc1)N1CCSC1=S` (stereo not given in full), the red/green cell ratio (normalised) is 0.94 (inactive). In addition, the normalised cell number under setting [1] came to 1.15. Besides, the normalised cell number under setting [2] worked out at 1.08.

`CCC(/C=C/[C@@H](C)[C@H]1CCC2C3CC=C4C[C@@H](O)CC[C@]4(C)C3CC[C@@]21C)C(C)C` (stereo not given in full): the red/green cell ratio (normalised) was 1.07 (inactive). In addition, the normalised cell number under setting [1] was found to be 1.13. Under setting [2], this molecule returned a normalised cell number of 1.2.

`CO[C@H]1CC(O[C@@H]2/C(C)=C/C[C@@H]3C[C@@H](C[C@]4(CC[C@H](C)[C@@H](C5CCCCC5)O4)O3)OC(=O)[C@@H]3C=C(C)/C(=N/O)C4OC/C(=C\C=C\[C@@H]2C)[C@]43O)O[C@@H](C)C1O` (stereo not given in full): the red/green cell ratio (normalised) is 1.11 (inactive). Further, the normalised cell number under setting [1] was 1.23. The same molecule showed a normalised cell number under setting [2] of 1.36.

Consider `Nc1nc(=S)c2ncn(C3O[C@H](CO)[C@@H](O)[C@H]3O)c2[nH]1` (stereo not given in full), for which the red/green cell ratio (normalised) was 0.83 (inactive). This molecule came in with a normalised cell number under setting [1] of 1.02. The same molecule came in with a normalised cell number under setting [2] of 0.85.

Take `C=CC(C)(C)c1ccc2[nH]c3c(c2c1)C[C@@H]1CC[C@@]2(O)C4=CC(=O)[C@@H]5O[C@@]4(CC[C@]2(C)[C@@]31C)OC5(C)C`: the red/green cell ratio (normalised) is 1.04 (inactive). For the same molecule, the normalised cell number under setting [1] was 0.97. For the same molecule, the normalised cell number under setting [2] is 1.01.
